From PubChem BioAssay AID1159580 (chemical genetic matrix, 2015)
Hit rate of the full screen: of about 5,500 compounds, about 2,000 (36%) were called active. Inconclusive results (about 18%) are left out. No stated cut-off is given here; in the data, active means normalized growth mostly below about 0.91 (no sharp cut-off); inconclusive means no clear call, values can overlap the other calls; inactive means mostly above about 0.92. This is one part of the list.

Test: chemical genetic growth profiling, strain panel (AID 1159580);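 further: tested at 20 µM; growth read once vehicle control cultures reached saturation at 30 °C; 1 = growth at the plate median or of vehicle wells; lower values mean less growth of the strain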
Settings: growth OD

Measured: normalized growth

CC(=O)[C@H]1CCC2C3CC=C4C[C@@H](O)CC[C@]4(C)C3CC[C@@]21C (stereo partly specified)
active: S. cerevisiae deletion strains, locus YKL009W, strain mrt4, active compounds read low 0.856 | S. cerevisiae deletion strains, locus YLL026W, active compounds read low 0.912 | S. cerevisiae deletion strains, locus YLR039C, strain RIC1, active compounds read low 0.487 | S. cerevisiae deletion strains, locus YLR262C, strain YPT6 (second series), active compounds read low 0.456 | S. cerevisiae deletion strains, locus YLR262C, strain YPT6, active compounds read low 0.532 | S. cerevisiae deletion strains, locus YLR320W, strain mms22, active compounds read low 0.646 | S. cerevisiae deletion strains, locus YLR418C, strain cdc73, active compounds read low 0.791 | S. cerevisiae deletion strains, locus YNL071W, strain lat1, active compounds read low 0.716 | S. cerevisiae deletion strains, locus YNL307C, strain MCK1, active compounds read low 0.649 | S. cerevisiae deletion strains, locus YOR184W, strain ser1, active compounds read low 0.75 | S. cerevisiae deletion strains, locus YPL051W, strain arl3, active compounds read low 0.903 | S. cerevisiae deletion strains, locus YPL106C, strain sse1, active compounds read low 1.16 [resistant]
inactive: S. cerevisiae deletion strains, locus YKL068W, active compounds read low 1.01 | S. cerevisiae deletion strains, locus YKL085W, strain MDH1 (second series), active compounds read low 0.982 | S. cerevisiae deletion strains, locus YKL085W, strain MDH1, active compounds read low 0.982 | S. cerevisiae deletion strains, locus YKL160W, strain elf1, active compounds read low 0.944 | S. cerevisiae deletion strains, locus YKL190W, strain CNB1, active compounds read low 0.97 | S. cerevisiae deletion strains, locus YKR001C, strain vps1, active compounds read low 0.991 | S. cerevisiae deletion strains, locus YKR026C, strain gcn3, active compounds read low 1.01 | S. cerevisiae deletion strains, locus YKR091W, strain srl3, active compounds read low 1.01 | S. cerevisiae deletion strains, locus YLL001W, strain dnm1, active compounds read low 0.928 | S. cerevisiae deletion strains, locus YLL041C, strain sdh2, active compounds read low 0.999 | S. cerevisiae deletion strains, locus YLR027C, strain aat2, active compounds read low 0.926 | S. cerevisiae deletion strains, locus YLR058C, strain SHM2, active compounds read low 0.995 | S. cerevisiae deletion strains, locus YLR102C, strain apc9, active compounds read low 1.03 | S. cerevisiae deletion strains, locus YLR113W, strain HOG1, active compounds read low 1.01 | S. cerevisiae deletion strains, locus YLR221C, strain rsa3, active compounds read low 0.923 | S. cerevisiae deletion strains, locus YLR258W, strain gsy2, active compounds read low 0.961 | S. cerevisiae deletion strains, locus YLR268W, strain sec22, active compounds read low 0.949 | S. cerevisiae deletion strains, locus YLR330W, strain CHS5, active compounds read low 1.02 | S. cerevisiae deletion strains, locus YLR342W, strain FKS1 (second series), active compounds read low 0.896 | S. cerevisiae deletion strains, locus YLR342W, strain FKS1, active compounds read low 0.915 | S. cerevisiae deletion strains, locus YLR357W, strain rsc2, active compounds read low 1.09 | S. cerevisiae deletion strains, locus YLR370C, strain arc18, active compounds read low 0.987 | S. cerevisiae deletion strains, locus YLR371W, strain rom2, active compounds read low 1.02 | S. cerevisiae deletion strains, locus YLR384C, strain iki3, active compounds read low 0.998 | S. cerevisiae deletion strains, locus YML016C, strain PPZ1, active compounds read low 1 | S. cerevisiae deletion strains, locus YML032C, strain rad52, active compounds read low 0.952 | S. cerevisiae deletion strains, locus YML120C, strain ndi1, active compounds read low 0.934 | S. cerevisiae deletion strains, locus YML124C, strain tub3, active compounds read low 1.04 | S. cerevisiae deletion strains, locus YMR058W, strain fet3, active compounds read low 0.946 | S. cerevisiae deletion strains, locus YMR078C, strain ctf18, active compounds read low 1.01 | S. cerevisiae deletion strains, locus YMR125W, strain sto1, active compounds read low 0.988 | S. cerevisiae deletion strains, locus YMR129W, active compounds read low 0.985 | S. cerevisiae deletion strains, locus YMR205C, strain PFK2, active compounds read low 0.944 | S. cerevisiae deletion strains, locus YMR223W, strain ubp8, active compounds read low 0.964 | S. cerevisiae deletion strains, locus YMR231W, strain pep5, active compounds read low 1 | S. cerevisiae deletion strains, locus YMR263W, strain SAP30, active compounds read low 0.979 | S. cerevisiae deletion strains, locus YMR307W, strain GAS1, active compounds read low 1.19 | S. cerevisiae deletion strains, locus YNL067W, strain RPL9B, active compounds read low 0.935 | S. cerevisiae deletion strains, locus YNL128W, strain TEP1, active compounds read low 1.01 | S. cerevisiae deletion strains, locus YNL153C, strain GIM3, active compounds read low 0.948 | S. cerevisiae deletion strains, locus YNL183C, strain NPR1, active compounds read low 0.866 | S. cerevisiae deletion strains, locus YNL209W, strain ssb2, active compounds read low 0.983 | S. cerevisiae deletion strains, locus YNL233W, strain BNI4, active compounds read low 0.93 | S. cerevisiae deletion strains, locus YNL248C, strain rpa49, active compounds read low 0.899 | S. cerevisiae deletion strains, locus YNL250W, strain rad50, active compounds read low 1 | S. cerevisiae deletion strains, locus YNL271C, strain bni1, active compounds read low 1.02 | S. cerevisiae deletion strains, locus YNL298W, strain CLA4, active compounds read low 0.999 | S. cerevisiae deletion strains, locus YNL322C, strain KRE1 (second series), active compounds read low 1.03 | S. cerevisiae deletion strains, locus YNL322C, strain KRE1, active compounds read low 1.01 | S. cerevisiae deletion strains, locus YNR049C, strain mso1, active compounds read low 1.01 | S. cerevisiae deletion strains, locus YNR052C, strain pop2, active compounds read low 0.992 | S. cerevisiae deletion strains, locus YOL006C, strain TOP1, active compounds read low 0.68 | S. cerevisiae deletion strains, locus YOL012C, strain htz1 1.1 | S. cerevisiae deletion strains, locus YOL147C, strain pex11, active compounds read low 1.02 | S. cerevisiae deletion strains, locus YOR001W, strain rrp6, active compounds read low 0.904 | S. cerevisiae deletion strains, locus YOR061W, strain CKA2, active compounds read low 0.991 | S. cerevisiae deletion strains, locus YOR069W, strain VPS5, active compounds read low 1.01 | S. cerevisiae deletion strains, locus YOR070C, strain gyp1, active compounds read low 0.956 | S. cerevisiae deletion strains, locus YOR080W, strain dia2, active compounds read low 0.986 | S. cerevisiae deletion strains, locus YOR083W, strain WHI5, active compounds read low 0.907 | S. cerevisiae deletion strains, locus YOR106W, strain vam3, active compounds read low 0.927 | S. cerevisiae deletion strains, locus YOR136W, strain idh2, active compounds read low 1.01 | S. cerevisiae deletion strains, locus YOR144C, strain elg1, active compounds read low 1.03 | S. cerevisiae deletion strains, locus YOR231W, strain MKK1, active compounds read low 0.958 | S. cerevisiae deletion strains, locus YOR265W, strain rbl2, active compounds read low 0.967 | S. cerevisiae deletion strains, locus YOR270C, strain vph1, active compounds read low 0.783 | S. cerevisiae deletion strains, locus YOR290C, strain snf2, active compounds read low 0.947 | S. cerevisiae deletion strains, locus YOR316C, strain cot1, active compounds read low 1.03 | S. cerevisiae deletion strains, locus YPL055C, strain LGE1, active compounds read low 0.869 | S. cerevisiae deletion strains, locus YPL078C, strain atp4, active compounds read low 0.898 | S. cerevisiae deletion strains, locus YPL240C, strain hsp82, active compounds read low 1 | S. cerevisiae deletion strains, locus YPL241C, strain CIN2, active compounds read low 1 | S. cerevisiae deletion strains, locus YPL256C, strain CLN2, active compounds read low 1.02 | S. cerevisiae deletion strains, locus YPR119W, strain clb2, active compounds read low 1.02 | S. cerevisiae deletion strains, locus YPR141C, strain kar3, active compounds read low 1.05 | S. cerevisiae deletion strains, locus YPR163C, strain tif3, active compounds read low 1.02 | S. cerevisiae deletion strains, locus YPR167C, strain met16, active compounds read low 1.01 | S. cerevisiae deletion strains, strain wtn01, active compounds read low 0.948 | S. cerevisiae strains, strain wild type, active compounds read low 0.962
